# PubChem BioAssay
# For some of these results: Entries with a potency or affinity are not part of this list. Calls of active or inactive are those of the source. Unless noted, the rule behind the calls is not given here.
# How the values were obtained:
# [1] = inhibitors of Cryptococcus chitosan production, flow cytometry, Cibacron Brilliant Red staining (AID 1347148); details: Cryptococcus neoformans chitosan, stronger effect = lower value; at 10 µM unless noted;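 note: compound exposure lasted three days at 37 degrees C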
# [2] = liver-stage malaria parasite growth inhibition, primary screen, cell-based, HepG2, luciferase luminescence, HepG2 viability (AID 624349; in the data active = parasite load remaining mostly below about 12%, no sharp cut-off; inactive = mostly above about 10%;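 note: 100% = mean of DMSO negative control wells on the same plate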); details: P. berghei liver stage in HepG2, luciferase luminescence, concentration not given here; parasite load remaining: stronger effect = lower value; viability: measured here: HepG2 viability without parasites
# [3] = modifiers of HSF1 nuclear foci, imaging, Selleck Cancer Library (AID 1347162; in the data active = plate-normalised HSF1 focus index below about 0.46); details: human cells, at 10 µM; SSMD: measured here: HSF1 foci SSMD mean; cell count: measured here: cell number; plate-normalised HSF1 focus index: stronger effect = lower value
# [4] = polyglutamine-triggered caspase-3 activation inhibitors, cell-based (AID 1583); details: polyglutamine-induced caspase-3 activation, cell assay; stronger effect = higher value;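 tested at 10 µM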
# [5] = suppressors of polyQ aggregation in yeast, 75Q-TubU reporter (AID 1593); details: Yeast 75Q polyglutamine aggregation reporter
# [6] = rescue of polyQ-huntingtin neuronal dysfunction in worms, whole organism, C. elegans mechanosensory neurons, N-terminal huntingtin (AID 1599); details: touch response, stronger effect = higher value
# [7] = inhibitors of mitochondrial cytochrome c release, biochemical, purified mitochondria (AID 1603); details: stronger effect = lower value;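 note: mouse liver mitochondria challenged with calcium chloride; signal normalized to the plate average as 100%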
# [8] = inhibitors of polyQ protein aggregation (AID 1604); details: polyglutamine-induced protein aggregation inhibition assay; stronger effect = higher value; tested at 2.5 µM
# [9] = enhancers of glutamate uptake in motor neurons, MN-1 cell line (AID 1612); details: MN-1 motor neuron cells, stronger effect = higher value;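 note: tested at 1 µM final; 0% = mean of DMSO vehicle wells on each plate; positive means more glutamate uptake than control and negative means less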
# [10] = suppressors of polyglutamine aggregation in yeast, 75Q-TubH (AID 1616); details: S. cerevisiae 75Q-TubH polyglutamine aggregation suppression; stronger effect = higher value
compound,measurement,setting,value
CCCCC[C@@H](O)/C=C/[C@H]1[C@H](C/C=C\CCCC(=O)O)[C@@H](O)C[C@@H]1O,fold fluorescence,[1],4.53 (inactive)
CC(C)[C@@H](O)CC[C@H](C)[C@@H]1CC[C@@H]2[C@H]3CC=C4C[C@H](O)CC[C@@]4(C)[C@@H]3CC[C@]21C,fold fluorescence,[1],4.41 [at 124.2 µM] (inactive)
CC[C@@H](CO)Nc1nc(NCc2ccccc2)c2ncn(C(C)C)c2n1,parasite load remaining,[2],32.6% (inactive)
same,viability,[2],67.3%
same,fold fluorescence,[1],9.95 [at 141.1 µM] (inactive)
O=C(Nc1ncc([N+](=O)[O-])s1)c1ccc([N+](=O)[O-])c(Cl)c1,SSMD,[3],2.47
same,cell count,[3],7090
same,plate-normalised HSF1 focus index,[3],1.15 (inactive)
C=C1C(=O)O[C@@H]2C3OC3(C)CC/C=C(\C)CC[C@@H]12 (stereo not given in full),inhibition,[4],14.3%
same,score,[5],0.94
same,rescue above control,[6],8.2
same,cytochrome c release ratio,[7],0.54
same,inhibition of aggregation,[8],93.6%
same,glutamate uptake change,[9],-11%
same,aggregation suppression score,[10],0.572
same,fold fluorescence,[1],11.6 [at 201.4 µM] (inactive)
CCCCCCCCCCCCCCC[C@H](O)[C@@H](CO)NC(C)=O,fold fluorescence,[1],4.64 (inactive)
COc1cc(C(=O)NC(=S)Nc2cccc(NC(=O)c3ccccc3)c2)cc(OC)c1OC,SSMD,[3],4.07
same,cell count,[3],6830
same,plate-normalised HSF1 focus index,[3],1.24 (inactive)
CCCCCCCCCCCCCCCCCCOP(=O)(O)OC1CC[N+](C)(C)CC1,SSMD,[3],-3.23
same,cell count,[3],7160
same,plate-normalised HSF1 focus index,[3],0.793 (inactive)
NC(=NCCC[C@H](N)C(=O)O)N[N+](=O)O,SSMD,[3],2.98
same,cell count,[3],7230
same,plate-normalised HSF1 focus index,[3],1.18 (inactive)
COc1ccc(CCN(C)CCC[C@@](C#N)(c2ccc(OC)c(OC)c2)C(C)C)cc1OC,fold fluorescence,[1],7.65 [at 110 µM] (inactive)
CC(C)=CCC(O)C1=CC(=O)c2c(O)ccc(O)c2C1=O (stereo not given),fold fluorescence,[1],6.4 [at 173.4 µM] (inactive)
CCCCC[C@@H](O)/C=C/[C@H]1[C@H](CC(=O)CCCCC(=O)O)[C@H](O)C[C@@H]1O,fold fluorescence,[1],4.59 (inactive)
C[C@H]1CNCCN1S(=O)(=O)c1cccc2cnccc12,fold fluorescence,[1],3.94 [at 171.6 µM] (inactive)
CCCCC[C@H](O)c1cccc(OCc2ccc3ccccc3n2)c1,fold fluorescence,[1],5.53 (inactive)
CC(C)COC[C@H](CN(Cc1ccccc1)c1ccccc1)N1CCCC1,fold fluorescence,[1],8.48 [at 136.4 µM] (inactive)
COC(=O)C1=C(C)NC(C)=C(C(=O)OCCN(C)Cc2ccccc2)[C@H]1c1cccc([N+](=O)[O-])c1,fold fluorescence,[1],4.49 [at 104.3 µM] (inactive)
CC(=O)O[C@@H]1C(=O)[C@]2(C)C([C@@H](OC(=O)c3ccccc3)[C@@]3(O)C[C@@H](OC(=O)[C@@H](O)[C@H](NC(=O)c4ccccc4)c4ccccc4)C(C)=C1C3(C)C)[C@@]1(OC(C)=O)CO[C@H]1C[C@H]2O (stereo not given in full),fold fluorescence,[1],4.34 [at 58.6 µM] (inactive)
C=C1/C(=C/C=C2\CCC[C@]3(C)[C@@H]([C@H](C)/C=C/[C@@H](C)C(C)C)CC[C@@H]23)C[C@@H](O)C[C@@H]1O,SSMD,[3],1.3
same,cell count,[3],6600
same,plate-normalised HSF1 focus index,[3],1.07 (inactive)
CC[C@@]1([C@@H]2O[C@@H]([C@H]3O[C@@](O)(CO)[C@H](C)C[C@@H]3C)C[C@@H]2C)CC[C@H]([C@]2(C)CCC3(C[C@H](O)[C@@H](C)[C@@H]([C@@H](C)[C@@H](OC)[C@H](C)C(=O)O)O3)O2)O1 (stereo not given in full),fold fluorescence,[1],4.7 [at 72.2 µM] (inactive)
CCCCC[C@H](O)CCCC(=O)O,fold fluorescence,[1],4.65 [at 265.6 µM] (inactive)
CCCCC/C=C\C[C@H](O)/C=C/C=C/C=C\[C@H](O)CCCC(=O)O,fold fluorescence,[1],3.97 [at 1 µM] (inactive)
C=C1/C(=C\C=C2/CCC[C@]3(C)[C@@H]2CC[C@H]3[C@@H](C)CCCC(C)(C)O)C[C@H](O)C[C@H]1O,fold fluorescence,[1],7.1 (inactive)
CCCCC[C@@H](O)/C=C/[C@H]1[C@@H](C/C=C\CCCC(=O)O)[C@H](O)C[C@@H]1O,fold fluorescence,[1],4.83 (inactive)
C=C1O[C@](CO)(n2cnc3c(N)ncnc32)[C@@H](O)[C@H]1O,fold fluorescence,[1],10.1 [at 179 µM] (inactive)
CC(=O)[C@@H]1[C@@H](C#N)C[C@@H]2[C@H]3CC=C4C[C@H](O)CC[C@@]4(C)[C@@H]3CC[C@]21C,fold fluorescence,[1],3.64 [at 146.4 µM] (inactive)
COc1ccc(Cc2nn3c([C@@H](CCCc4ccccc4)[C@@H](C)O)nc(C)c3c(=O)[nH]2)cc1OC,SSMD,[3],2.11
same,cell count,[3],7160
same,plate-normalised HSF1 focus index,[3],1.12 (inactive)
CC(/C=C/C(=O)NO)=C\[C@H](C)C(=O)c1ccc(N(C)C)cc1,fold fluorescence,[1],17.7 [at 165.4 µM] (inactive)
CCCCCCCCCCCC[C@H](O)C(=O)O,fold fluorescence,[1],5.23 (inactive)
CC(=O)OCO[C@H](c1ccc2ccccc2c1)P(=O)(OCOC(C)=O)OCOC(C)=O,fold fluorescence,[1],4.04 [at 110 µM] (inactive)
COc1ccc(CC(N)C(=O)N[C@@H]2[C@H](O)[C@@H](n3cnc4c(N(C)C)ncnc43)O[C@H]2CO)cc1 (stereo not given in full),fold fluorescence,[1],4.82 [at 106 µM] (inactive)
CCCCC(C)(C)[C@@H](O)/C=C/[C@H]1[C@H](C/C=C\CCCC(=O)O)C(=O)C[C@@H]1O,fold fluorescence,[1],4.79 (inactive)
O=C1c2ccccc2-c2nc3nonc3nc21,SSMD,[3],-15
same,cell count,[3],3090
same,plate-normalised HSF1 focus index,[3],0.229 (active)
